USP7 block = blocks human USP7 ubiquitin-rhodamine cleavage. Q93009. AID 1645854. inhibition, % at 20 µM. purified USP7, Ub-rhodamine cleavage fluorescence. 47,000 compounds, 0.3% hits
UCHL1 block = inhibitors of human UCHL1 deubiquitinase. P09936. purified UCHL1, Ub-rhodamine cleavage fluorescence. inhibition, % at 20 µM. 47,000 compounds, 0.2% hits. AID 1645859
USP8 inh = human USP8 deubiquitinase inhibition. P40818. purified USP8, Ub-rhodamine cleavage fluorescence, 30 min. inhibition, % at 20 µM. 47,000 compounds, 4.2% hits. AID 1645853
USP10 block = blocks human USP10 ubiquitin-rhodamine cleavage. 47,000 compounds, 1.1% hits. AID 1645856. inhibition, % at 20 µM. purified USP10, Ub-rhodamine fluorescence, 60 min
Target sequence (Q14694 whole entry, looked up): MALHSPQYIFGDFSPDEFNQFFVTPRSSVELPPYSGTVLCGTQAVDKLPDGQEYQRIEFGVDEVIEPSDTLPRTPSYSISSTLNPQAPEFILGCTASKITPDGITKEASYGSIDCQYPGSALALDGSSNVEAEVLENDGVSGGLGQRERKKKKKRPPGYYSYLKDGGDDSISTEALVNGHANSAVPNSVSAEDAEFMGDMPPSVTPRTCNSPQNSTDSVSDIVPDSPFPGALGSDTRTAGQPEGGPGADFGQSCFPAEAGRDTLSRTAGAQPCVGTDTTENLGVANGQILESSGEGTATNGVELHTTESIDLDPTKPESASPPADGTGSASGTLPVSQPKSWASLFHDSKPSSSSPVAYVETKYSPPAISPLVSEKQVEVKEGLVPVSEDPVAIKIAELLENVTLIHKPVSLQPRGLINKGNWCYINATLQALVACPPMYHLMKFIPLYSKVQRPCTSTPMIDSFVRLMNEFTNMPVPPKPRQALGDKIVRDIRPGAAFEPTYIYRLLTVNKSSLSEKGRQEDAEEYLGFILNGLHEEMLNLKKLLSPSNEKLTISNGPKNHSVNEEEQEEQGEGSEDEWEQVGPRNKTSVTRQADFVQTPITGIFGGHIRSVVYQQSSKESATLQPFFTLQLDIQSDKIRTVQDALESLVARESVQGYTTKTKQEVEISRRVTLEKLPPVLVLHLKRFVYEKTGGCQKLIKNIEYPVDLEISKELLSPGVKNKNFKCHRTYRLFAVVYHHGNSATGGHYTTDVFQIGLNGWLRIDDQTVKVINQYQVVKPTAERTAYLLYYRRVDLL
Hits are given with their value; . = inactive. In the library only some 4.6% were active in any assay of this set; here they are far more common. Cut-off read from the data, not from the text of the source: active = inhibition above about 30%; inactive = the rest.

SMILES	USP7 block	UCHL1 block	USP8 inh	USP10 block
COCCCNC(=O)c1ccc(-c2ccc(N3CCCCC3)nc2)cc1	.	.	37	.
CCCCCCCC1OC(=O)Cc2cc(O)c(O)c(O)c21 (stereo not drawn)	75	63	77	82
Cc1ccc(Cn2nnc3c(=O)[nH]c(C4CCN(S(=O)(=O)c5ccc(S(=O)(=O)NC6CC6)cc5)CC4)nc32)cc1	.	.	.	.
CCc1ccccc1NC(=O)Cn1c(SCc2ccc(F)cc2)nc2cccnc21	.	.	70	36
Cc1nn(-c2ccccc2)c2[nH]c(=O)c(CNC3CCCCC3)cc12	.	.	.	.
NC(=O)c1nc(-c2cccc(F)c2)nc2c1[nH]c(=O)n2C1CCCCC1	.	.	.	.
O=C(CCc1nc2sc3c(c2c(=O)[nH]1)CCCCC3)Nc1ccc(F)cc1F	.	.	42	.
Cc1ccccc1C1CC(=O)Nc2c1c(C)nn2-c1ccc2nnc(C)n2n1 (stereo not drawn)	.	.	.	.
COc1ccc(C(=O)N(O)c2ccccc2)cc1	.	.	78	.
CC(=O)c1ccc(NC(=O)C2CC(=O)Nc3nc(SCc4ccccc4)nn32)cc1 (stereo not drawn)	.	.	.	30
O=C(NCc1ccco1)c1nnn(-c2ccccc2)c1-c1ccccn1	.	.	.	.
Cn1nc(C2CCN(C(=O)Cc3cccc(F)c3)CC2)c2nccnc21	.	.	82	.
NS(=O)(=O)c1ccc(NC(=O)c2ccc3c(c2)CC(c2ccccc2)OC3=O)cc1 (stereo not drawn)	.	.	.	.
CN(CC(=O)Nc1ccc2c(c1)OCO2)S(=O)(=O)c1cccs1	.	.	49.9	.
Cc1nc(Nc2ccc(Cl)cn2)sc1C(=O)NCc1ccccn1	.	.	50	.
Cc1cc(C)n(CC(=O)N2N=CCC2(O)C(F)(F)F)n1 (stereo not drawn)	.	.	37	.
COCCN1CCS(=O)(=O)c2c(Cl)c(F)nc(Oc3ccccc3F)c21	.	.	53	.
COc1cccc(N2CCN(c3ccc4nnc(CCC(=O)NC5CCCC5)n4n3)CC2)c1	.	.	65	.
OC(c1ccc2c(c1)OCO2)c1ncc(-c2ccc(Cl)cc2)[nH]1 (stereo not drawn)	.	.	.	.
Cc1ccnc(NS(=O)(=O)c2ccc(NC(=O)c3ccc(S(=O)(=O)N(C)c4ccccc4)cc3)cc2)n1	.	.	.	.
COC(=O)c1cc2c(ccn2C)n1Cc1ccccc1	.	.	.	.
CCc1ccccc1NC(=O)N1CCC(c2nc3c(nnn3Cc3ccc(F)cc3)c(=O)[nH]2)CC1	.	.	.	.
O=C(CNC(=O)c1ccc2nc(-n3cccc3)sc2c1)NCc1cccc(Cl)c1	.	.	68.6	.
O=C(Nc1ccc2[nH]c(=O)[nH]c2c1)c1cc2c(s1)CCCCC2	.	.	53	.
Cc1ccc(Cn2nc(C)cc2C(=O)Nc2cccc(C(F)(F)F)c2)cc1	.	.	.	.
SMILES	USP7 block	UCHL1 block	USP8 inh	USP10 block
CN(C(=O)c1cccc2cccnc12)c1nc2c(s1)CCc1occc1-2	.	.	63.8	.
Cc1ccccc1NC(=O)Cn1c(=O)n(CC(C)C)c(=O)c2nscc21	.	.	38.2	.
O=S(=O)(NCc1ccc2c(c1)CCO2)c1ccc(F)c(F)c1	.	.	.	.
O=C(Oc1ccc(-n2cnnn2)cc1)c1ccc(Br)cc1	.	.	.	.
O=[N+]([O-])c1ccc2nc(CSc3nc4ccccc4[nH]3)[nH]c2c1	.	.	.	.
Cc1cc(OCC(=O)Nc2ccccc2C(=O)Nc2ccccc2)ccc1Cl	.	.	.	35
COc1cccc(-n2ccc(=O)c(-c3nc(-c4ccccc4Cl)no3)n2)c1	.	.	68	.
Cc1ccc(Cn2c(C(=O)Nc3cccnc3)cc3sccc32)cc1	.	.	43	.
Cc1cc(C)n(-c2nnc(NCc3ccc(Cl)cc3)nn2)n1	.	.	45.2	.
COc1ccc(N2CCn3c(SCC(=O)Nc4cccc(F)c4)nnc32)cc1	.	.	31	.
CN(C)c1ccc(C2C3=C(CC(C)(C)CC3=O)Nc3ccccc3N2C(=O)Cc2ccc(Cl)cc2)cc1 (stereo not drawn)	.	.	31	.
CN(C(=O)C1(c2ccccc2)CC1)c1nc2c(s1)CCc1occc1-2	.	.	.	.
CC(=O)c1cccc(NC(=O)COc2ncnc3sccc23)c1	.	.	39.1	.
O=C(Cn1ccc2ccc([N+](=O)[O-])cc21)NCc1ccc2c(c1)OCO2	.	.	.	.
O=C(O)c1ccccc1SCc1nc(-c2ccc(Cl)cc2)no1	.	.	.	.
CN1[C@@H](CCC(=O)N2CCCC2)CNC(=O)[C@@H]2[C@H]1CCN2CC(C)(C)C	.	.	.	.
CC(=O)c1cccc(NC(=O)c2ccc3[nH]c4c(c3c2)CC(C)CC4)c1 (stereo not drawn)	.	.	83	.
CCOC(=O)N1CCN(C(=O)c2ccc(-c3ccc(F)cc3)o2)CC1	.	.	.	.
Cc1cc(Br)c2nc(-c3cccc(C(F)(F)F)c3)oc(=O)c2c1	.	.	.	.
O=C1CN(C(=O)COc2ccc(F)cc2Cl)c2ccccc2N1	.	.	.	.
Cc1cccc2nc(CSc3nc4ccc([N+](=O)[O-])cc4[nH]3)cn12	.	.	62	61
CC(C)c1noc(-c2ccn3c(CC(=O)Nc4ccccc4)nnc3c2)n1	.	.	40	.
COc1cc2c(cc1OC)CN(C(=O)C(NC(=O)c1ccccc1)C(C)C)CC2 (stereo not drawn)	.	.	53	.
Cc1ccc2c(COC(=O)c3ccc4ccccc4c3)cc(=O)oc2c1	.	.	.	.
COc1ccc(OC)c(NC(=O)c2cnc(NCc3ccccc3F)nc2C)c1	.	.	33	.
SMILES	USP7 block	UCHL1 block	USP8 inh	USP10 block
Cc1noc(C)c1CC(=O)Nc1nnc(-c2ccc(C(C)C)cc2)s1	.	.	32	.
COC(=O)c1ccc(C(=O)OC)c(N2C(=O)CSCC2=O)c1	.	.	36	.
CC1(C(=O)NC2CCCC2)Cn2c(ccc2-c2ccco2)C(=O)N1Cc1ccccc1 (stereo not drawn)	.	.	56.9	.
CC1CC(=O)c2c(cc3c(-c4c(O)cc(O)c5c(O)c6c(cc45)OC(C)CC6=O)c(O)cc(O)c3c2O)O1 (stereo not drawn)	74	83	78	83
COc1ccc(C)cc1NC(=O)N1CCC2(CC1)Nc1ccccc1-n1cccc12	.	.	.	.
Cc1ccc(NC(=O)CCc2ccc(S(=O)(=O)N3CCOCC3)cc2)c(O)c1	.	.	47	.
COc1ccc(C)cc1NC(=O)C(=O)NCC(c1cccnc1)N1CCc2ccccc2C1 (stereo not drawn)	.	.	.	.
Cc1ccc(Cn2cc(-c3noc(C(=O)Nc4cc(F)ccc4F)n3)nn2)cc1	.	.	90	51

Assay outcomes as filed in PubChem.
